High-throughput results: PubChem, Bradner/Qi Labs at DFCI
This is one part of a sample in which hits are shown more often than they occur.
CBX7 inh: inhibitors of human CBX7 binding to H3K27me3 peptide. O95931. AlphaScreen His6-CBX7 / biotin-H3K27me3 peptide binding; active compounds read low. normalised signal (fraction of DMSO) (test concentration not listed). 66,000 tested, 1.1% active. AID 1224903; in the data active means normalised signal below about 0.5
Target sequence (O95931 whole entry, looked up): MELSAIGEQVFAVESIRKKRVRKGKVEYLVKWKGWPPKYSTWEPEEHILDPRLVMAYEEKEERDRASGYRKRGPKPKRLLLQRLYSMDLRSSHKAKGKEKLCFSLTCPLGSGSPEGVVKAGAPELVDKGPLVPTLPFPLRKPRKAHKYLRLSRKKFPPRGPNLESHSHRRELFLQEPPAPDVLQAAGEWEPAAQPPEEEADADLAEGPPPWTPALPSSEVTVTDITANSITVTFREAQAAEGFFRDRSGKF
* marks the source's active call; other numbers are inactive results.

SMILES	CBX7 inh
CCc1nnc(NC(=O)c2ccc(S(=O)(=O)N3CCCCC3C)cc2)o1 (configuration not stated)	0.783
COCCCNC(=O)c1cc(-c2cccnc2)nc2ccc(S(=O)(=O)N3CCCCCC3)cc12	1
N#Cc1nc(COc2ccc(F)cc2)oc1N1CCCCCC1	0.496*
CC(C)(C)c1ccc2c(c1)N(CC(=O)NCCCN1CCCCC1)C(=O)CO2	1.18
CSCC[C@@H](C(=O)Nc1ccc2c(c1)OCO2)N1Cc2ccccc2C1=O	0.618
Cc1ccc(Nc2c(-c3ccc(Cl)cc3)nc3cc(C)ccn23)cc1	1
Cc1ccc2[nH]c3c(c2c1)CCCC3NCc1ccc(Cl)cc1 (configuration not stated)	0.495*
CCOCCCNC(=O)c1ccc2c(c1)nc(C)n2-c1cc(C)ccc1OC	0.979
N#Cc1nc(COc2ccccc2)oc1N1CCCCCC1	0.455*
CC(C)C(=O)NC(c1cccs1)c1cc(Cl)c2cccnc2c1O (configuration not stated)	0.636
CCOC(=O)c1cnc2ccc(OCC)cc2c1N1CCN(Cc2ccccc2)CC1	0.498*
Cc1ccc(SCc2nc3sccn3c2Br)cc1	0.855
CCc1ccc(NC(=O)N(CCC(C)C)C2CCN(C(C)C)CC2)cc1	1.07
O=C(Nc1ccc2oc(-c3cccnc3)nc2c1)c1ccc(-c2ccc(F)cc2)o1	0.99
CCOc1ccc(C(=O)Nc2nc3c(s2)CCc2ccccc2-3)cc1	1.03
CC1=C(C(=O)Nc2cccc(C)n2)C(c2ccsc2)C2=C(CCCC2=O)N1 (configuration not stated)	1.01
CCOc1ccc(C(=O)Nc2ccc3oc(-c4cccnc4)nc3c2)cc1Br	0.98
Cc1ccc(-c2nnc(Nc3ccc4c(c3)ncn4C)c3ccccc23)cc1	0.582
CCN(c1ccccc1)S(=O)(=O)c1ccc(C(=O)Nc2nnc(C3CC3)o2)cc1	0.0661*
CCOC(=O)c1cnc2ccc(OC)cc2c1Nc1ccc(N(C)C)cc1	0.258*
CCOC(=O)c1[nH]c2c(c1-c1ccccc1)C(=O)CC(c1ccccc1)C2 (configuration not stated)	0.966
C=CCNc1oc(COc2ccccc2C)nc1C#N	0.884
CCOC(=O)c1cnc2c(C)cc(C)cc2c1Nc1ccc(F)cc1	1.23
O=C(CN1CCN(Cc2ccccc2F)C1=O)NCC1CCCO1 (configuration not stated)	0.828
CCOC(=O)c1cnc2c(OC)cccc2c1N1CCC(Cc2ccccc2)CC1	0.422*
SMILES	CBX7 inh
CCOC(=O)c1cnc2ccc(C)cc2c1Nc1ccc(N(CC)CC)cc1	0.417*
COc1cccc(CNC(=O)c2cnn(-c3ccccc3)c2-n2cccc2)c1OC	1.02
CCOc1ccc(C2C(C(=O)Nc3ccccn3)=C(C)NC3=C2C(=O)CCC3)cc1 (configuration not stated)	1.02
CCCNC(=O)C1CCCN(c2nc3ccc(OCC)cc3s2)C1 (configuration not stated)	0.959
COc1ccccc1Nc1ncc(C(=O)Nc2ccc(F)cc2Cl)c2ccccc12	1
CCOC(=O)c1cnc2ccc(C)cc2c1Nc1ccc(N2CCOCC2)cc1	0.893
CCOC(=O)c1cnc2ccc(Cl)cc2c1Nc1ccc(N2CCOCC2)cc1	0.579
CN(C1CCCCC1)S(=O)(=O)c1ccc(C(=O)Nc2nnc(-c3ccccc3Cl)o2)cc1	0.912
Cc1ccc(OCC(O)CN2CCn3c4c(c5cc(C6CCCCC6)ccc53)CCCC42)cc1 (configuration not stated)	0.893
COc1cc(OC)cc(C(=O)Nc2nc(-c3ccccn3)cs2)c1	0*
CC(C)OCCCNC(=O)c1c[nH]c2ccc(S(=O)(=O)Nc3ccc(C(C)C)cc3)cc2c1=O	0.9
CCOc1ccc(-c2nc(C#N)c(N3CC(C)OC(C)C3)o2)cc1 (configuration not stated)	1.08
COc1ccc(Cl)cc1NC(=O)CSc1nccn1-c1cccc(C)c1C	0.949
CC(C)(C)c1ccc(-c2nnc3sc(-c4ccncc4)nn23)cc1	0.941
COc1ccc(-c2cc(C(F)(F)F)nc(NCc3ccc(F)cc3)n2)cc1OC	1.13
CCN1CCCc2cc(CN(CCN3CCOCC3)C(=O)Nc3ccc(C)c(C)c3)ccc21	0.22*
CCCCN(CC)S(=O)(=O)c1ccc(C(=O)Nc2c(C(=O)OCC)oc3ccccc23)cc1	1.1
CCOC(CNC(=O)c1cn(CC)c2nc(C)ccc2c1=O)OCC	0.854
Cc1c(C(=O)N2CCCCC2)oc2ccc(S(=O)(=O)N3CCCCCC3)cc12	0.686
CCc1ccc2oc(-c3ccc(NC(=O)c4ncn[nH]4)cc3)nc2c1	0*
COc1cc(-c2nc(-c3ccc(C)c(C)c3)c(-c3ccccc3)[nH]2)cc2c1OCO2	0.705
COc1ccc(-n2c3c(cc(C(=O)N4CCN(CCO)CC4)c2=O)C(=O)CC(C)(C)C3)cc1	0.998
O=C(c1cnc(N2CCN(c3ncccn3)CC2)c2ccccc12)N1CCN(c2ccccn2)CC1	1.04
O=S(=O)(Nc1nc2ccccc2nc1N1CCc2ccccc2C1)c1ccc(Br)cc1	0.403*
CCC1=Nc2cc(C(=O)NCCN3CCOCC3)ccc2Sc2ccccc21	0.964
SMILES	CBX7 inh
OCCNc1ccc2nnc(C(F)(F)C(F)(F)C(F)(F)F)n2n1	1.2
COc1cccc(C2CC(=O)NC3=C2C(=O)CC(C)(C)C3)c1OC (configuration not stated)	1
CCN1CCN(c2oc(COc3ccc(F)cc3)nc2C#N)CC1	0.94
O=C(CN1N=C(c2ccc(Cl)cc2)CCC1=O)NCCCN1CCOCC1	1.09
Cc1ccccc1OCc1nc(C#N)c(N2CCOCC2)o1	0.856
NC(=O)CSc1nnc2c(n1)[nH]c1ccccc12	1.02
O=C(NCc1cccnc1)c1cc(=O)[nH]c2ccc(S(=O)(=O)N3CCCCC3)cc12	1.05
O=C1CCc2cc(S(=O)(=O)N3CCC(C(=O)O)CC3)ccc2N1	0.987
CCN1CCCc2cc(CN(CCN3CCOCC3)C(=O)Nc3ccc(Cl)cc3)ccc21	0.632
CCCCN1CCCc2cc(CN(CCCN3CCOCC3)C(=O)Nc3ccc(CC)cc3)ccc21	0.233*
CCOC(=O)N1CCN(C(=O)C2CCCN(c3nc4ccc(OCC)cc4s3)C2)CC1 (configuration not stated)	0.955
CN(c1ccccc1)S(=O)(=O)c1ccc(C(=O)Nc2nnc(C3CC3)o2)cc1	0.55
CCCCN(C)S(=O)(=O)c1ccc(C(=O)Nc2nnc(-c3ccc(OC)cc3OC)o2)cc1	0.972
O=C(CCCN1C(=O)CSc2ncccc21)NCc1ccccc1Cl	0.994
Cc1cccc2nc(-c3cccnc3)c(Nc3ccc(C(C)C)cc3)n12	0.869
COC(CNC(=O)c1ccc2c(c1)nc(C)n2-c1ccc(F)cc1F)OC	0.989
CCOC(=O)c1ccc(NC(=O)COc2ccc(OC)cc2)cc1	1.28
Cc1ccc(-c2cc(-c3ccc(F)cc3)n3ncnc3n2)cc1	0.861
CC1CCCN(C(=O)C2CCC(CNS(=O)(=O)c3cccc4cccnc34)CC2)C1 (configuration not stated)	0.998
COc1ccc(NC(=O)N2CCN(C/C=C/c3ccccc3)CC2)cc1	1.07
Cc1onc(-c2ccccc2Cl)c1C(=O)NC(C)(C)C	1.02
CC1(C)CC(=O)c2cnc(Nc3nc4ccccc4[nH]3)nc2C1	1.02
CCN(CCCNC(=O)c1nn(-c2ccccc2OC)c(=O)c2ccccc12)c1cccc(C)c1	0.481*
N#Cc1nc(-c2ccccc2)oc1N1CCOCC1	0.873
CCC(=O)N1CCc2cc(S(=O)(=O)NC(CC(C)C)C(=O)NCCN3CCCC3)ccc21 (configuration not stated)	1.01
